Compound activity from PubChem.
ALR H2O2 inh: blocks human ALR sulfhydryl oxidase activity; P55789; purified ALR, DTT oxidation, H2O2 HRP-luminol luminescence; inhibition, % (concentration not given with the values); 3.8% of 290,000 active; AID 485317;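 active = mean replicate inhibition above about 79%, with every replicate also reaching it, limit read from the data; inconclusive = only one of the two criteria met; inactive = mean below limit and not every replicate reaching it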
HDAC3 inh: inhibitors of human histone deacetylase 3; O15379; recombinant HDAC3, fluorogenic peptide/trypsin coupled, fluorescence; inhibition, % at 8.3 µM; 0.15% of 320,000 active; AID 2718; in the data active = inhibition above about 26%, passing the limit was not always enough; inconclusive = no clear call, values can overlap the other calls
NPR1 activator: GC-A (human) enzyme activation; HEK293 GC-A cells, cGMP TR-FRET, EC30 ANP; 0% at EC30 ANP, 100% saturating ANP; activation, % at 10 µM; 0.14% of 370,000 active; AID 1671463; in the data active = activation above about 40%
Target sequence (P16066 whole entry, looked up): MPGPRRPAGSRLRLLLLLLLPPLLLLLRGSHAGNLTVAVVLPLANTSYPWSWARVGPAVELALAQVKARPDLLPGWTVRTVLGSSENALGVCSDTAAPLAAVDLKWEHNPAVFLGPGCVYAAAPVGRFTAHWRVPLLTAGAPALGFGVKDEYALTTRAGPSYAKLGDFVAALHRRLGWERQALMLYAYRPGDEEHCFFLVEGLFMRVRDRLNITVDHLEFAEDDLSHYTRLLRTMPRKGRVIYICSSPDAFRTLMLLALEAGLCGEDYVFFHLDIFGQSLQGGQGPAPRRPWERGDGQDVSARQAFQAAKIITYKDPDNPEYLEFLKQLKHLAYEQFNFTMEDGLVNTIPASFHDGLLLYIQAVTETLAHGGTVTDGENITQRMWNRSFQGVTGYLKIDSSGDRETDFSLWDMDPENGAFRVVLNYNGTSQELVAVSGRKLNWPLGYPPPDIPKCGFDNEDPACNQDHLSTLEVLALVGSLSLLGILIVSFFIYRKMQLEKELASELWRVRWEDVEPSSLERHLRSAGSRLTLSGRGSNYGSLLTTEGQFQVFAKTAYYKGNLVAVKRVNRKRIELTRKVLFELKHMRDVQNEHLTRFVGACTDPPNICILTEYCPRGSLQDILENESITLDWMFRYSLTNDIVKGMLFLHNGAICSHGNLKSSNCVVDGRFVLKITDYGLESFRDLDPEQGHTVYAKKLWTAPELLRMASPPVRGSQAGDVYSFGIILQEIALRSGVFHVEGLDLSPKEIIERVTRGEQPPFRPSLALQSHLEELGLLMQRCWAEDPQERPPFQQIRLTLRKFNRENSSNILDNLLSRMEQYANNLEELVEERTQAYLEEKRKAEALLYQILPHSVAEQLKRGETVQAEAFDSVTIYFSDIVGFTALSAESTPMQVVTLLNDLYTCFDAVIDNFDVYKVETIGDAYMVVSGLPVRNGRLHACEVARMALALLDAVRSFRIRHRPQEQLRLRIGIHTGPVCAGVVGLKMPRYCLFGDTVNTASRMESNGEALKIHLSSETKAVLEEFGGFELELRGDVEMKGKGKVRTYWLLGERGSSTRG
GC-B act: GC-B (human) receptor activation. P20594. HEK293-GC-B cells, CNP EC30, cGMP TR-FRET; 0% at EC30 CNP, 100% saturating CNP. activation, % at 10 µM. 0.11% of 370,000 active;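 active = activation at 10 µM reaching about 35% in either raw or pattern-adjusted values, limit read from the data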
Each line names hits and unclear results; the compound was inactive in the other large screens. The full list was thinned out, with hits kept by preference.

Cc1ccc(S(=O)(=O)N2CCN(c3ccccc3)CC2)cc1C(=O)NC1CCCCC1	none
COc1cc(/C=N/NS(=O)(=O)c2ccc(Br)cc2)ccc1O	ALR H2O2 inh 99
COc1cc([C@H]2OC[C@H]3[C@@H]2CO[C@@H]3c2ccc(O[C@H]3O[C@H](CO)[C@@H](O)[C@H](O)[C@H]3O)c(OC)c2)ccc1O[C@@H]1O[C@H](CO)[C@@H](O)[C@H](O)[C@H]1O	none
O=C(COC(=O)C1(c2ccc(F)cc2)CCCC1)NCc1ccco1	none
O=[N+]([O-])c1ccc(O)c(/C=N/Nc2nc3ccccc3[nH]2)c1	ALR H2O2 inh 89.0
CCOCCCNC(=S)Nc1ccc2nc(N3CCOCC3)cc(C)c2c1	ALR H2O2 inh 99.1
Cn1ccnc1SCC(=O)Nc1ccc2ccccc2c1	none
CCOC(=O)[C@@]12CCC3=C1N(CCC3)C(=O)[C@H](CC(=O)NCC1CCCCC1)C2	none (no result: ALR H2O2 inh, HDAC3 inh)
Cc1nc(N)sc1N=Nc1ccc(F)cc1	ALR H2O2 inh 98
Cn1nccc1C(=O)Oc1ccc(/C=N/NC(=O)c2ccccc2O)cc1	ALR H2O2 inh 93
COc1cc(CNc2ccc(C)c(C)c2)cc(OC)c1OC	ALR H2O2 inh 96.8 (no result: NPR1 activator, GC-B act)
CC(=O)C1=C(O)C(=O)N(c2ccc(F)cc2)C1c1ccc(C)cc1 (centres undefined)	none
O=C(NCc1n[nH]c(=S)n1-c1ccc(F)cc1)c1ccc(S(=O)(=O)N2CCOCC2)cc1	HDAC3 inh inconclusive
NS(=O)(=O)c1ccc(N/N=C/c2ccc[nH]2)c([N+](=O)[O-])c1	ALR H2O2 inh 97
CN(c1ccc(OCC(=O)OCC(=O)NCc2ccco2)cc1)S(=O)(=O)c1ccc2ccccc2c1	none (no result: ALR H2O2 inh, HDAC3 inh)
O=[N+]([O-])c1cccc(N/N=C/c2cc([N+](=O)[O-])ccc2O)c1	ALR H2O2 inh 95.6
CCCC(NC(=S)NCC1CCCO1)C12CC3CC(CC(C3)C1)C2 (centres undefined)	none
Nc1ccc(-c2nc3ccc([N+](=O)[O-])cc3[nH]2)cc1	ALR H2O2 inh 96.7
CCn1c(=O)c(=O)[nH]c2cc(C(=O)NC(C)c3ccc(S(N)(=O)=O)cc3)ccc21 (centres undefined)	ALR H2O2 inh 97
COc1ccc(C(=O)N/N=C(/C)c2ccc(N3CCCCC3)cc2)cc1	ALR H2O2 inh 92
CCOC(=O)C(Cc1ccccc1)C(=O)Nc1cccc(C)c1 (centres undefined)	none (no result: ALR H2O2 inh)
O=C(O)c1ccccc1NC(=O)c1ccccc1Nc1ccccc1	ALR H2O2 inh 98
Cc1ccc(C(=O)CSc2nc(C(C)C)nc3ccccc23)cc1	ALR H2O2 inh 98
CC(=O)c1ccc(NC(=O)COC(=O)CCC2CCCC2)cc1	none
Cc1ccc(S(=O)(=O)N2CCN(C(=O)C3CSC4(C)CCC(=O)N34)CC2)cc1C (centres undefined)	none
O=c1c(O)cccc2cc(O)c(O)c(O)c12	ALR H2O2 inh 100
Cc1ccc(-c2nc(CS(=O)CC(=O)NCCCN3CCN(Cc4ccccc4)CC3)c(C)o2)cc1 (centres undefined)	ALR H2O2 inh 98.8
Cc1c(NS(=O)(=O)c2ccc3nc(COc4ccccc4Cl)[nH]c3c2)c(=O)n(-c2ccccc2)n1C	ALR H2O2 inh 99
CC(=O)SCC(=O)N=c1sc2cc(F)ccc2n1C	ALR H2O2 inh 99
CCOC(=S)SCC(=O)Nc1nc(C)c(C)s1	ALR H2O2 inh 98
Cc1cc(N/N=C/c2ccccc2O)c2ccccc2n1	ALR H2O2 inh 99
Nc1cc(N)cc(-c2nc3ccccc3[nH]2)c1	none
COc1ccc(Nc2nccc(-c3ccc(C#N)cc3)n2)cc1	none
O=C(N/N=C\c1cccc(Cl)c1)c1ccc(Cn2cccn2)o1	ALR H2O2 inh 87.5
Cc1noc(C)c1C(=O)OCC(=O)NCc1ccccc1	none (no result: ALR H2O2 inh, HDAC3 inh)
COc1cc(/C=N/Nc2nc3ccccc3[nH]2)cc(OC)c1O	ALR H2O2 inh 99.4
CCN(CC)c1ccc(NS(=O)(=O)c2ccc3c(c2)oc(=O)n3C)c(C)c1	ALR H2O2 inh 99
COc1ccc(NC(=S)NCc2ccc(F)cc2)c(OC)c1	ALR H2O2 inh 99
N#CC1(NC(=O)CN2CCN(S(=O)(=O)c3ccccc3F)CC2)CCCC1	none
C/C(Cl)=C\Cn1c(Nc2ccccc2)nc2c1c(=O)n(C)c(=O)n2C	ALR H2O2 inh 87, NPR1 activator 62, GC-B act 55
Cc1cc(C)cc(N2C(=O)CC(Sc3nnnn3-c3ccccc3)C2=O)c1 (centres undefined)	none
Oc1ccccc1-c1cc(-c2ccco2)[nH]n1	none
Cc1ccc(NC2CCCN(C(=O)c3cccs3)C2)cc1C (centres undefined)	ALR H2O2 inh 99 (no result: HDAC3 inh)
COc1cccc(OC)c1C(=O)Nc1ccccc1C(=O)N1CCCC1	none
CS(=O)(=O)Nc1ccccc1C(=O)N1CCN(c2ccccc2)CC1	ALR H2O2 inh 98
CCN(CC)C(=N)/C(C#N)=N/Nc1ccc(C)cc1	ALR H2O2 inh 99
CN1CCN(C(=O)c2ccc3c(c2)N(Cc2ccccc2)CCS3)CC1	ALR H2O2 inh 98.5 (no result: NPR1 activator, GC-B act)
Cc1ccc(NC(=O)CSc2nc(O)cc(=O)n2-c2ccc(C)cc2)cc1	ALR H2O2 inh 100
C=CCOC(=O)Nc1ccc(Cl)cc1NC(=O)OCC=C	none
COc1ccccc1CN(C)C(=O)C1COc2ccccc2O1 (centres undefined)	ALR H2O2 inh 100
CCCC(c1nnnn1CCOC)N(Cc1cc2cc(C)c(C)cc2[nH]c1=O)CC1CCCO1 (centres undefined)	ALR H2O2 inh 99
